# Residues, ends and D or L forms follow the SMILES beside them. *: point of attachment. Cbz = O=C(OCc1ccccc1)*
# Experiment: qHTS profiling of the MIPE4 collection as inhibitors of Plasmodium falciparum (3D7) proliferation (AID 743344);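 note: scaled between DMSO vehicle wells and 0.29 µM artemisinin as full inhibition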
# Conditions: P. falciparum 3D7 in erythrocytes, SYBR Green DNA fluorescence, 72 h; at 28.5 µM unless noted
# Excerpt: Plasmodium falciparum is a virulent malarial parasite that kills 1-2 million people worldwide each year. Transmitted by mosquitoes, the sporozoite form of the parasite enters the blood stream to infect hepatocytes, where they become merozoites that infect red blood cells (erythrocytes). Within erythrocytes, merozoites begin a […] cycle of growth and division, after which the parasite is released to infect new red blood cells. Gametocytes, which form within erythrocytes as well, circulate in the bloodstream and are ingested by the mosquito, thereby completing the life cycle. To profile malarial isolates for differential chemical responses and to identify inhibitors of malarial growth, an assay that measures P. falciparum growth and replication within erythrocytes was employed. This assay uses a DNA binding fluorescent dye (SYBR Green) to detect parasite DNA following cell lysis. Because mature erythrocytes lack DNA, only Plasmodium-derived DNA is detected.
# The SYBR Green viability assay was adapted from a method described previously (Plouffe et al., 2008). For screening 3 ul culture medium was dispensed into 1536 well black clear bottom plates (Aurora Biotechnologies) using a Multidrop Combi (Thermo Fisher Scientific Inc.), 23 nL compounds in DMSO were added by a pin tool (Kalypsys), and 5 ul of erythrocytes infected with P. falciparum (0.3% parasitemia, 2.5% hematocrit final concentration) were added. The plates were incubated at 37 C in a humidified incubator in 5% CO2 for 72 h, and 2 ul lysis buffer (20 mM Tris HCl, 10 mM EDTA, 0.16% saponin, 1.6% triton X, 10X SYBR Green I supplied as 10,000X […] by Invitrogen) was added to each well. The plates were mixed for 25 sec with gentle shaking and incubated overnight at room temperature in the dark. The following morning, fluorescence intensity at 485(14) nm excitation and 535(25) nm emission wavelengths was measured on an EnVision (Perkin Elmer) plate reader. Plate reads were normalized relative to the control inhibitor (0.29 uM artemisinin) and vehicle (DMSO) wells present on each plate and then corrected by an algorithm using vehicle-only control plates at the beginning and end of the compound plate stack.
row,Structure (SMILES),"parasite growth, % of DMSO control"
1,CCCCOc1ccc(C(=O)Nc2ccc(F)cc2F)cc1,108%
2,CC(=O)OC[C@@H]1O[C@@H](n2ccc(=O)[nH]c2=O)[C@H](OC(C)=O)[C@H]1OC(C)=O,158%
3,C=CCNc1c(O)cc2c(O)c1C[C@@H](C)C[C@H](OC)[C@@H](O)[C@@H](C)C=C(C)[C@H](OC(N)=O)[C@@H](OC)C=CC=C(C)C(=O)N2,4.69%
4,C[C@]12CCC(=O)C=C1[C@@H]1CC1[C@H]1[C@H]3[C@@H]4C[C@H]4[C@@]4(CCC(=O)O4)[C@@]3(C)CC[C@H]12 (stereo not given in full),65.8%
5,CN[C@H]1[C@@H](O)[C@@H]2O[C@@H]3O[C@H](C)CC(=O)[C@]3(O)O[C@@H]2[C@@H](NC)[C@H]1O,6.52%
6,O=C(NC1CC1)c1cccc(-c2ccc3c(NC(=O)C4CC4)n[nH]c3c2)c1,35.1%
7,Nc1nc(=O)n([C@H]2CSC(CO)O2)cc1F (stereo not given in full),399%
8,C[C@]12CC[C@@H]3c4ccc(O)cc4CC[C@H]3[C@H]1CC[C@H]2O,65.8%
9,NC(=O)N1CCC(CC(=O)N2CCC([C@H]3c4ncc(Br)cc4CCc4cc(Cl)cc(Br)c43)CC2)CC1,5.47%
10,COc1cc(C(=O)NC2CCN(C)CC2)ccc1Nc1ncc2c(n1)N(C1CCCC1)CCC(=O)N2C(C)C,5.76%
11,C#C[C@]1(O)CC[C@@H]2[C@@H]3CCc4cc(O)ccc4[C@H]3CC[C@@]21C,75.9%
12,CC1(C)O[C@@H]2C[C@H]3[C@@H]4CCC5=CC(=O)C=C[C@]5(C)[C@@H]4[C@@H](O)C[C@]3(C)[C@]2(C(=O)CO)O1,7.1%
13,CC(C(C)N1CC(=O)NC(=O)C1)N1CC(=O)NC(=O)C1 (stereo not given),88.4%
14,CS[C@H]1SC[C@@H]2C(=O)N(C)[C@H](C(C)C)C(=O)OC[C@H](NC(=O)c3cnc4ccccc4n3)C(=O)N[C@H](C)C(=O)N(C)[C@@H]1C(=O)N(C)[C@H](C(C)C)C(=O)OC[C@H](NC(=O)c1cnc3ccccc3n1)C(=O)N[C@H](C)C(=O)N2C,7.68%
15,CNC(=O)c1cccc(-c2ccc3c(N4CCOC[C@H]4C)nc(N4CCOC[C@H]4C)nc3n2)c1,8.56%
16,C=C[C@@H]1CN2CCC1C[C@H]2[C@H](O)c1ccnc2ccc(OC)cc12 (stereo not given in full),10.4%
17,CC(C)C[C@@H](C=O)NC(=O)[C@H](CC(C)C)NC(=O)[C@H](CC(C)C)NC(=O)OCc1ccccc1 (Cbz-Leu-Leu-Leu-aldehyde),4.63%
18,CN(CC(=O)N(Cc1ccc(C2CCCCC2)cc1)c1ccc(C(=O)O)c(O)c1)S(=O)(=O)c1c(F)c(F)c(F)c(F)c1F,51%
19,C[C@H]1COc2c(N3CCN(C)CC3)c(F)cc3c(=O)c(C(=O)O)cn1c23,49.9%
20,CC(C=CC(=O)NO)=C[C@@H](C)C(=O)c1ccc(N(C)C)cc1,5.14%

row,Structure (SMILES),"parasite growth, % of DMSO control"
1,C=C1C(=CC=C2CCC[C@]3(C)[C@@H]([C@H](C)CCCC(C)(C)O)CC[C@@H]23)C[C@@H](O)C[C@@H]1O,15.5%
2,Cn1cc(-c2cnn3c(N)c(Br)c([C@H]4CCCNC4)nc23)cn1,7.85%
3,CC(C)N1[N]C(=C2C=c3cc(O)ccc3=N2)c2c(N)ncnc21,9.52%
4,CCc1c(O)cc(O)c(C(=O)c2ccc(OCCN3CCOCC3)c(OC)c2)c1CC(=O)N(CCOC)CCOC,4.87%
5,COc1cccc2c1C(=O)c1c(O)c3c(c(O)c1C2=O)C[C@@](O)(C(=O)CO)C[C@@H]3O[C@H]1C[C@H](N)[C@H](OC2CCCCO2)[C@H](C)O1 (stereo not given in full),5.43%
6,CCCCCCCN(CC)CCCC(O)c1ccc(NS(C)(=O)=O)cc1 (stereo not given),58.8%
7,C[C@H](NC(=O)C(C#N)=Cc1cccc(Br)n1)c1ccccc1,59.1%
8,COc1cc(OC)c(C=CS(=O)(=O)Cc2ccc(OC)c(NCC(=O)O)c2)c(OC)c1,88.3%
9,CCNC(=O)Nc1ccc(-c2nc3c(c(N4CCOC[C@H]4C)n2)CCN(C2COC2)C3)cc1,24.6%
10,NC(=O)Nc1sc(-c2ccc(F)cc2)cc1C(N)=O,6.58%
11,C[C@H]1O[C@H](O[C@H]2[C@H](O)[C@@H](O)[C@@H](O[C@H]3[C@H](O)[C@@H](O)C(O)O[C@H]3CO)O[C@H]2CO)[C@H](O)[C@@H](O)[C@H]1N[C@H]1C=C(CO)[C@@H](O)[C@H](O)[C@@H]1O (stereo not given in full),92.3%
12,COC1=C(OC)C(=O)C(CC=C(C)CCC=C(C)CCC=C(C)CCC=C(C)CCC=C(C)CCC=C(C)CCC=C(C)CCC=C(C)CCC=C(C)CCC=C(C)C)=C(C)C1=O,94.3%
13,CN(C)CCN1C(=O)c2cccc3cc(N)cc(c23)C1=O,18.3%
14,FC(F)c1nc2ccccc2n1-c1nc(N2CCOCC2)nc(N2CCOCC2)n1,4.72%
15,OCCN1C[C@H](O)[C@@H](O)[C@H](O)[C@@H]1CO,96.1%
16,CC(=O)ON=C1C(c2c(O)[nH]c3cc(Br)ccc23)=Nc2ccccc21,2.37%
17,CCN1CCN(C(=O)N[C@H](C(=O)N[C@@H]2C(=O)N3C(C(=O)O)=C(CSc4nnnn4C)CS[C@@H]23)c2ccc(O)cc2)C(=O)C1=O,91.3% [at 9.64 µM]
18,C=CCNC1=C2C[C@@H](C)C[C@H](OC)[C@@H](O)[C@@H](C)C=C(C)[C@H](OC(N)=O)[C@@H](OC)C=CC=C(C)C(=O)NC(=CC1=O)C2=O,5.05%
19,CC(C)(O)Cn1c(NC(=O)c2ccc(-c3cn[nH]c3)s2)nc2cc(CN3CCOCC3)ccc21,6.03%
20,COc1cc(OC)cc(-c2ccc3ncc4ccc(=O)n(-c5ccc(N6CCNCC6)c(C(F)(F)F)c5)c4c3c2)c1,5.19%
